JMJD2E inh – qHTS Assay for Inhibitors of Human Jumonji Domain Containing 2E (JMJD2E). hit rate 1.6% among 230,000. Potency, µM (highest dose often 57.1 µM), for the others: at the top dose activity change, negative = inhibition, actives largely listed as inhibitors. AID 2147, 2009. JMJD2E catalytic domain, FDH-coupled NADH fluorescence (FDH is formaldehyde dehydrogenase);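 further: 0% = wells with enzyme and -100% = buffer wells without enzyme; nearly all actives have a fitted effect of over 50% in size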
Sfp PPTase inh – qHTS Assay for Inhibitors of Bacillus subtilis Sfp phosphopantetheinyl transferase (PPTase); 4'-phosphopantetheinyl transferase ffp (Bacillus subtilis), Q9F4F7; hit rate 3.5% among 310,000; Potency, µM, without a hit: largest response in the series, negative = inhibition, hits mostly inhibitors; Biochemical Sfp PPTase activity, qHTS;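 further: the enzyme is Sfp with the accession as filed and its product quenches rhodamine fluorescence; 0% = enzyme reaction without inhibitor and -100% = no enzyme wells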
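Step 1, compound plus 15 nM Sfp-PPTase, 15 min, room temperature. Step 2, add rhodamine-CoA (5 uM) and BHQ-2-YbbR (12.5 uM). Step 3, read 525/598 nm fluorescence at 0 and 30 min.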
Epigenetic reg – Quantitative High-Throughput Screen for Regulators of Epigenetic Control | Potency, µM (series often up to 53.9 µM), for inactives: top-dose GFP activation, most hits filed as activators | murine LDR cells, GFP reporter derepression, 30 h | hit rate 0.2% among 280,000; further: % of control where 0% means no effect; nearly all actives have a fitted effect of over 60% in size
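In this reporter-derepression format, murine cells bearing a silenced integrated CMV-GFP locus incubate with test compound (30 h, 37 C), then are washed and imaged; fluorescent objects of 20–120 um count as induced cells.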
NPSR antag – qHTS Assay for Antagonists of the Neuropeptide S Receptor: cAMP Signal Transduction; CHO-NPSR cells, cAMP TR-FRET, antagonist mode; Potency, µM (series often up to 38.3 µM), without a hit: at the top dose activity change, negative = inhibition, actives largely listed as inhibitors; Q6W5P4; hit rate 1% among 220,000; AID 1461, 2008; further: on the % scale 0 is the no-effect control and ±100 the full control effect; nearly all actives have a fitted effect of over 50% in size
IMPase Li inh – qHTS Assay for Identifying the Cell-Membrane Permeable IMPase Inhibitors: Potentiation with Lithium. AID 1457, 2008. Potency, µM (doses to about 59.4 µM), inactives show top-dose activity, negative = IMPase inhibition, actives largely listed as inhibitors. CHO-M1 cells, IP1 TR-FRET (IP-One), carbachol + lithium. hit rate 0.35% among 210,000;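 further: IP1 builds up when IMPase is blocked and the TR-FRET signal falls; plate controls were basal vehicle for no effect and high inhibitor control for full effect; nearly all actives have a fitted effect of over 50% in size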
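CHO cells stably expressing M1 receptor (2000/well) were cultured 16–30 h, then exposed to compounds with a small lithium addition for 30 min at 37C. IP1 was measured by TR-FRET competition; AC50 from Hill fits.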
KAT2A inh – qHTS Assay for Inhibitors of GCN5L2 | Histone acetyltransferase KAT2A (Homo sapiens), Q92830 | GCN5L2 HAT assay, ThioGlo1 CoA-SH fluorescence | Potency, µM (doses to about 58.9 µM), without a hit: at the top dose activity change, negative = inhibition, hits mostly inhibitors | hit rate 0.21% among 390,000 | AID 504327, 2011; further: on the % scale 0 is the no-effect control and ±100 the full control effect
Target sequence (Q92830 whole entry, looked up): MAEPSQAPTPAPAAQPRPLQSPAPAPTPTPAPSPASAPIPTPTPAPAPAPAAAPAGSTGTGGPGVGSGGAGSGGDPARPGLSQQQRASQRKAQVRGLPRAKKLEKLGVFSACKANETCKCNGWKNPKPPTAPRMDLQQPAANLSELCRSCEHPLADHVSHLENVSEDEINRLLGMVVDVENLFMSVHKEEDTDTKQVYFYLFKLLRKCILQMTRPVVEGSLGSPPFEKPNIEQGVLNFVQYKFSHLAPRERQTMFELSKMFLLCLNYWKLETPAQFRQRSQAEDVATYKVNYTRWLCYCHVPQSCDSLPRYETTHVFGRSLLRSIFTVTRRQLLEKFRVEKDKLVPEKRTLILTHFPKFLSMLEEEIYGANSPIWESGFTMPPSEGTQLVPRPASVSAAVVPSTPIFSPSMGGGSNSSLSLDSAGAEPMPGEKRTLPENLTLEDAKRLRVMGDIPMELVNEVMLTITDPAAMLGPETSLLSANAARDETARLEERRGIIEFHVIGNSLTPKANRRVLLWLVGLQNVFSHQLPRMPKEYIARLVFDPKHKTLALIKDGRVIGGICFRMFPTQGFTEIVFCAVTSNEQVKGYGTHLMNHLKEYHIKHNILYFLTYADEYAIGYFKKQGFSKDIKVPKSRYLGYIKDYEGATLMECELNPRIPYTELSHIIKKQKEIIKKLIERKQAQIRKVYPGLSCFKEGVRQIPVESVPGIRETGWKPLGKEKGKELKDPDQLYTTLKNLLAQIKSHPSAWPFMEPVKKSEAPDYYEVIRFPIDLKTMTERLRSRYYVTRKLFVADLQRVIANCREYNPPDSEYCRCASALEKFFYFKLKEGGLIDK
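Titration-based screen in which CoA formation is detected via maleimide probe ThioGlo1 (50uM) turning fluorescent on thiol reaction; substrates H3(1-25) 75uM and acetyl-CoA 70uM, GCN5L2 20nM, 20 min incubation at room temperature.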
Starred values were filed as active, the others as inactive; ? = inconclusive; · = no result given; [ ] = remark or other dose. An excerpt weighted towards active compounds, which were near 3.6% of everything screened. Unless noted, the call rests on the fitted dose curve; in most records, active means well fitted curve in the direction sought with a large enough effect; inconclusive means small, poorly fitted or top-dose-only effect, or another doubt; inactive means no such curve, though single readings can be large; an effect the other way counts as inactive or inconclusive. Potency means the concentration at half of the fitted maximal effect.

SMILES	JMJD2E inh	Sfp PPTase inh	Epigenetic reg	NPSR antag	IMPase Li inh	KAT2A inh
CC1C[N+](=C2C=C(N3CCOCC3)CC(C)(C)C2)CC(C)O1 (stereo unspecified)	25µM*	?	-3%	-7%	·	-2%
Cc1ccc(OCCC(=O)N2CCN(c3ccc(O)cc3)CC2)cc1	-26%	56µM*	-1%	-24%	·	-4%
COc1ccc(C(=O)Oc2ccc(C(=S)N3CCOCC3)cc2)cc1	?	22µM*	-2%	-1%	-1%	-19%
CCOC(=O)C1=C(N)n2c(s/c(=C/c3ccco3)c2=O)=C(C(=O)OC)C1c1ccco1 (stereo unspecified)	?	16µM*	-1%	-12%[46.1 µM]	21%[38.3 µM]	-18%
CCCCCCCCN=C(N)c1ccc(C(=O)OCC2CCCCC2)cc1	·	?	·	·	·	-9%
CC(=O)N1CCc2c(sc(NC(=O)C3CC3)c2-c2nc3ccccc3s2)C1	?	45µM*	?	-27%[46.1 µM]	29%[38.3 µM]	-18%
C=CCOC(=O)N[C@H](C[N+](=O)[O-])c1ccccc1	1%	9%	0%	·	15%	·
O=c1c2ccccc2nnn1CSc1nnc(COc2ccc(Cl)cc2)n1Cc1ccco1	12%	-25%	1%	-27%[46.1 µM]	9%[38.3 µM]	-1%
O=C(c1ccc(Br)o1)N1CCN(c2ccccn2)CC1	2%	25µM*	0%	-4%[46.1 µM]	46%[38.3 µM]	1%
CNC(=O)c1sc2nc(-c3ccc(OC)cc3)cn2c1C	?	12%	2%	-21%[46.1 µM]	-17%[38.3 µM]	-17%
Fc1ccc(-[n+]2nc(Nc3ccccc3)sc2-c2c3ccccc3cc3ccccc23)cc1	·	45µM*	·	·	·	-11%
CC(=O)OC[C@H]1O[C@@H](O/N=C(\C)CCN2CCCCc3nc(C)c(C)cc32)[C@H](OC(C)=O)[C@@H](OC(C)=O)[C@H]1OC(C)=O	·	12%	1%[10.1 µM]	·	·	·
O=C(O)c1cc2c(ccc3ccccc32)o1	?	1%	-1%	-3%[46.1 µM]	·	-2%
O=S(=O)(c1ccccc1)N1CCC2(CCN(c3cccc(-c4ccccc4)c3)CC2)CC1	·	2%	·	·	1%	-9%
COc1cc2c(cc1OC)C(c1c[nH]c3ccccc13)NCC2 (stereo unspecified)	-29%	26%	-1%	·	7%	·
Cc1ccc(C(=O)N2CC(=O)Nc3ccc(Br)cc3C2c2ccc(F)cc2)cc1C (stereo unspecified)	·	·	4%	·	·	0%
O=c1cc(-c2ccccc2O)oc2c(O)c(O)ccc12	11µM*	4µM*	1%	·	8%	·
NC(=O)N/N=C/c1c(O)ccc2oc3c(c12)CCCC3	28µM*	4%	1%	-14%	·	0%
CN1CCc2ccccc2[C@@H]1Cc1ccccc1NC(=O)c1sc2ccccc2c1Cl	·	·	·	·	7%	·
CC(C)(C)C(=O)Oc1ccc(S(=O)(=O)Nc2ccccc2C(=O)NCC(=O)O)cc1	·	-2%	·	·	·	-6%
COc1ccc2cc(C)c3nnc(SCC(=O)Nc4nc(-c5ccccc5)cs4)n3c2c1	6%	79µM*	-2%	-6%[46.1 µM]	-9%[38.3 µM]	6%
CC(=O)Nc1ccc(C2=NNC(=Nc3ccc(S(=O)(=O)N4CCOCC4)cc3)SC2)cc1	?	14µM*	-2%	-9%	·	-3%
CC1CCC(C(C)C)C(OP(=O)(c2ccccc2)C(O)c2ccncc2)C1 (stereo unspecified)	18µM*	10%	0%	-11%	8%	0%
CCOc1ccccc1NC(=O)c1c(C)cc(C)nc1SCC(=O)c1cccc(OC)c1	·	·	-2%	·	·	-9%
Cc1occc1C(=O)NCc1ccc(C(=O)O)o1	-5%	50µM*	1%	-12%[46.1 µM]	23%[38.3 µM]	-5%
SMILES	JMJD2E inh	Sfp PPTase inh	Epigenetic reg	NPSR antag	IMPase Li inh	KAT2A inh
CC(C)C(=O)N1CCc2cc(-c3csc(N)n3)ccc21	-18%	40µM*	3%	-19%[46.1 µM]	4%[38.3 µM]	-7%
Cc1cc(N)c2ccccc2n1	1%	2%	0%	11%	-5%	-7%
CC1(OC(=O)c2cnc3ccccc3n2)C(=O)C=C2C=C(c3ccsc3)OC=C2C1=O (stereo unspecified)	10%	-14%	1%	·	15%	·
COC(=O)/C(Cc1cc(Br)c(OC)c(Br)c1O)=N/O	-23%	7%	0%	·	15%	·
CCCn1c(C)nc2c(Nc3ccccc3)nc(C)nc21	-4%	15%	1%	·	-8%	·
O=C(c1ccccc1)n1nc(-c2ccco2)nc1NCc1ccccc1Cl	·	·	1%	·	·	-12%
CCOC(=O)N1C(C)CN(/[N+]([O-])=N/Oc2ccc([N+](=O)[O-])cc2[N+](=O)[O-])CC1C (stereo unspecified)	·	8%	·	·	·	·
O=C(/C=C/c1ccco1)c1ccc(O)cc1	?	22µM*	-4%	-22%	-4%	-2%
CC1(C)Cc2c(C#N)c(N3CCN(C(=O)c4ccccc4)CC3)nc(-c3ccco3)c2CS1	5%	20µM*	-1%	?	-3%	?
O=C(NC1CCCC1)c1ccc2nc(-c3ccco3)c(-c3ccco3)nc2c1	-3%	6.3µM*	0%	-11%[46.1 µM]	·	-20%
C#C[C@]1(OC(C)=O)CC[C@H]2[C@@H]3CCC4=C/C(=N/O)CC[C@@H]4[C@H]3CC[C@@]21CC	·	79µM*	·	·	·	-23%
COC(=O)C1=C(O)/C(=C\c2cc(C)n(-c3ccccc3F)c2C)N=C1C	22µM*	4%	2%	-24%	45%	-3%
CC(CN(C)C)NC(=O)c1ccc(-n2c(=O)c(=O)[nH]c3ccccc32)cc1 (stereo unspecified)	·	·	-4%	·	·	·
CCCn1c(=O)c2ccccc2n2c(SCCNCCO)nnc12	·	35µM*	·	·	·	-5%
Nc1c(C(=O)Nc2ccccc2F)sc2nc(-c3cccnc3)ccc12	-7%	?	8%	-10%	·	-6%
COC(=O)C1=C(C(=O)OC)[C@@H]2N(Cc3ccccc3)c3ccccc3[C@@]23C[C@@H](C(=O)OC)N(S(=O)(=O)c2ccc(C)cc2)C3=N1	-6%[11.4 µM]	-5%	·	·	9%	·
C=C(C)C(=O)OCCCCCC	·	·	·	·	-13%	·
CCOC(=O)c1c(C)oc2c1c(C(c1ccccc1)N1CCOCC1)c(O)c1ccccc12 (stereo unspecified)	10%	6%	-1%	?	23%[38.3 µM]	-7%
